The text below walks through data of PubChem BioAssay (NCATS).

Results filed as inconclusive are left out. Values without a mark were called inactive. Calls come from the whole dose curve; as a rule, active = well fitted curve in either direction with a large enough effect (not every such curve was filed as active); inconclusive = small, poorly fitted or top-dose-only effect, or another doubt; inactive = flat fitted curve, though single readings scatter.
% is set by controls: 0 for no effect and ±100 for the full control effect.

The nature of the first assay: AP1 Signaling Pathway (AID 357). To be noted: ME-180 (cervical carcinoma) AP-1-bla reporter, EGF-induced, beta-lactamase ratio, 5 h; at 17.2 µM (top of the series) unless noted. An outline of the steps: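 Read-out was the 460nm/530nm emission ratio (excitation 405nm) after CCF4 loading for 2.5 hours at room temperature. Cells carried an AP-1-driven beta-lactamase reporter, were stimulated with EC50 EGF plus compound for 5 hours, and AC50 values came from titrations.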
Consider `COC(=O)c1n[nH]c2ccccc12`, for which the activity change, negative = inhibition was 9.29%.

As for `c1cc(-c2nnc3sc(C4CCCCC4)nn23)ccn1`, the activity change, negative = inhibition is -28.7%.

On to `CN(C)c1ccc(C2C3C(=O)N(c4ccc(C(=O)O)cc4)C(=O)C3ON2c2ccccc2)cc1` (stereo not given), for which the activity change, negative = inhibition is -1.48%.

Take `CCCCOc1ccc(C(=O)N2CCCC2C(=O)O)cc1` (stereo not given): the activity change, negative = inhibition was -0.0169%.

Regarding `O=C(NCc1ccco1)c1ccc(=O)oc1`, the activity change, negative = inhibition is 13.8%.

For the compound `Cc1cccc(-c2nnc3n2N=C(c2ccccc2)CS3)c1`, the activity change, negative = inhibition is -18.5%.

On to `COCCNC(=O)C(C#N)c1nc2ccccc2nc1N1CCN(Cc2ccc3c(c2)OCO3)CC1` (stereo not given), for which the activity change, negative = inhibition is -20.2%.

For the compound `CC1(C)Cc2c(c(N3CCOCC3)nc3snc(N)c23)CO1`, the activity change, negative = inhibition was -12.8%.

`COC(=O)c1c(C)noc1-c1cc(C)on1`: the activity change, negative = inhibition was 10.7%.

For the compound `COCc1[nH]nc2c1C(c1ccnc3ccccc13)C(C#N)=C(N)O2` (stereo not given), the activity change, negative = inhibition was -7.4%.

Regarding `C=C(C)CSc1nc(N)c2c3c(sc2n1)CCC3`, the activity change, negative = inhibition is -27.1%.

`N#CC1=C(N)OC2=C(C(=O)CCC2)C1CCc1ccccc1` (stereo not given): the activity change, negative = inhibition was -2.2%.

On to `Cc1ccc(-c2nnc(-c3cccc(Br)c3)o2)cc1`, for which the activity change, negative = inhibition was 14.2%.

On to `COC(=O)C1=C(C)N=C2SC(C)C(=O)N2C1c1cccs1` (stereo not given), for which the activity change, negative = inhibition is -11.1%.

As for `CC1(C)NC(=O)N(CC(O)COc2cc3ccccc3cc2C(=O)N2CCCCC2)C1=O` (stereo not given), the activity change, negative = inhibition is -6.63%.

Consider `CCOC(=O)CCCCC(=O)NC(CO)C(=O)NC` (stereo not given), for which the activity change, negative = inhibition was 13.2%.

In the case of `CCCOc1ccc(/C(O)=C2/C(=O)C(=O)N(CCN3CCOCC3)C2c2ccccc2)cc1` (stereo not given), the activity change, negative = inhibition is -16.7%.

Consider `O=C(C(c1ccccc1)N1CCOCC1)N1CCOCC1` (stereo not given), for which the activity change, negative = inhibition is 27.9%.

Take `N#CC1=C(C=Nc2ccccc2O)CCC1`: the activity change, negative = inhibition is 12.3%.

`COc1cccc(-c2nnc3sc(-c4ccco4)nn23)c1`: the activity change, negative = inhibition was -6.59%.

`COc1ccc2[nH]c(C)c(C(=O)CN3CC(C)OC(C)C3)c2c1` (stereo not given): the activity change, negative = inhibition is 0.748%.

As for `Cc1cc(OCCN2CCOCC2)nc2ccccc12`, the activity change, negative = inhibition was -9.97%.

Take `CC1(C(=O)CSc2nc3ccccc3[nH]2)CCC(=O)O1` (stereo not given): the activity change, negative = inhibition is 4.25%.

Regarding `O=C1N[C@@H](Cc2cnc[nH]2)C(=O)N2CCC[C@@H]12`, the activity change, negative = inhibition was 15.2%.

On to `CCCCc1nc(NCCN2CCOCC2)c(C#N)c2c1COC(C)(C)C2`, for which the activity change, negative = inhibition is -15.7%.

For `CCOC(=O)NC(O)C(=O)c1cccs1` (stereo not given), the activity change, negative = inhibition was 11.6%.

Regarding `O=C(O)CC(C(=O)N(c1ccccc1)c1ccccc1)N1CCOCC1` (stereo not given), the activity change, negative = inhibition is -5.33%.

In the case of `CCOC(=O)C1CCCN(c2nc3ccccc3nc2C(C#N)C(=O)OCCOC)C1` (stereo not given), the activity change, negative = inhibition is -28.5%.

For the compound `COc1ccccc1C1/C(=C(/O)c2ccc(C)cc2)C(=O)C(=O)N1Cc1ccco1` (stereo not given), the activity change, negative = inhibition was 12.8%.

As to `COc1ccc2cnn(-c3ccccc3C)c(=O)c2c1OC`, the activity change, negative = inhibition is 10.7%.

Regarding `O=C(O)CC(NCc1ccco1)C(=O)OCCc1ccccc1` (stereo not given), the activity change, negative = inhibition is 2.29%.

Turning to `CC1=CC(c2ccccc2)n2nc(N3C(=O)C4CC=CCC4C3=O)nc2N1` (stereo not given), the activity change, negative = inhibition is 0.952%.

In the case of `O=C1OC(Nc2ccc(Br)cn2)c2ccccc21` (stereo not given), the activity change, negative = inhibition is 12.2%.

As to `COc1ccc(C2CC(=O)C(C=NCCN3CCOCC3)=C(O)C2)cc1` (stereo not given), the activity change, negative = inhibition was 18.9%.

With `CCC1(C)Cc2c(sc(NC(=O)CCC(=O)O)c2C#N)CO1` (stereo not given), the activity change, negative = inhibition is 4.06%.

Turning to `CCN(CC)c1nc(N2CCOCC2)c(C#N)c2c1CN(C)CC2`, the activity change, negative = inhibition is -1.52%.

For `COc1ccc2nc(SCC(=O)O)nc(C)c2c1`, the activity change, negative = inhibition is 5.08%.

On to `CC(=O)[C@H]1CC[C@H]2[C@@H]3CCC4=CC(=O)CC[C@]4(C)[C@H]3[C@H](O)C[C@]12C`, for which the activity change, negative = inhibition was -0.48%.

Consider `c1ccc2c(c1)nc(CN1CCOCC1)n1c3ccccc3nc21`, for which the activity change, negative = inhibition was 25.2%.

For the compound `CCCOc1cccc(C2C(C(=O)c3ccc(C)o3)=C(O)C(=O)N2CCCN(C)C)c1` (stereo not given), the activity change, negative = inhibition is -10.8%.

A short description of another assay: NFAT Signaling Pathway (AID 444).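 Note: carbachol stimulus at about its EC50 of 1 µM final.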 Conditions: Jurkat NFAT-bla M1, carbachol, beta-lactamase ratio, 5 h; at 17.2 µM (top of the series) unless noted. An outline of the steps: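 Read-out: CCF4 FRET ratio (460 nm/530 nm) after 1 h RT dye loading, used for %activity and AC50 from titration series. Cells: Jurkat NFAT-β-lactamase/M1 line, treated with compound plus 1 uM carbachol for 5 h, 37 °C.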
As for `COC(=O)c1n[nH]c2ccccc12`, the activity change, negative = inhibition is 15.6%.

For `c1cc(-c2nnc3sc(C4CCCCC4)nn23)ccn1`, the activity change, negative = inhibition is -22.5%.

For the compound `CN(C)c1ccc(C2C3C(=O)N(c4ccc(C(=O)O)cc4)C(=O)C3ON2c2ccccc2)cc1` (stereo not given), the activity change, negative = inhibition is 17.3%.

For the compound `CCCCOc1ccc(C(=O)N2CCCC2C(=O)O)cc1` (stereo not given), the activity change, negative = inhibition was -4.49%.

As to `O=C(NCc1ccco1)c1ccc(=O)oc1`, the activity change, negative = inhibition was 6.96%.

For the compound `Cc1cccc(-c2nnc3n2N=C(c2ccccc2)CS3)c1`, the activity change, negative = inhibition was -10.4%.

In the case of `COCCNC(=O)C(C#N)c1nc2ccccc2nc1N1CCN(Cc2ccc3c(c2)OCO3)CC1` (stereo not given), the activity change, negative = inhibition was -26.8%.

In the case of `CC1(C)Cc2c(c(N3CCOCC3)nc3snc(N)c23)CO1`, the activity change, negative = inhibition was -24.1%.

For `COC(=O)c1c(C)noc1-c1cc(C)on1`, the activity change, negative = inhibition was 10.8%.

As for `COCc1[nH]nc2c1C(c1ccnc3ccccc13)C(C#N)=C(N)O2` (stereo not given), the activity change, negative = inhibition is 17.7%.

Turning to `C=C(C)CSc1nc(N)c2c3c(sc2n1)CCC3`, the activity change, negative = inhibition was -3.51%.

On to `N#CC1=C(N)OC2=C(C(=O)CCC2)C1CCc1ccccc1` (stereo not given), for which the activity change, negative = inhibition was -13.6%.

On to `Cc1ccc(-c2nnc(-c3cccc(Br)c3)o2)cc1`, for which the activity change, negative = inhibition is -11.6%.

Regarding `COC(=O)C1=C(C)N=C2SC(C)C(=O)N2C1c1cccs1` (stereo not given), the activity change, negative = inhibition was -9.72%.

As for `CC1(C)NC(=O)N(CC(O)COc2cc3ccccc3cc2C(=O)N2CCCCC2)C1=O` (stereo not given), the activity change, negative = inhibition was 8.86%.

With `CCOC(=O)CCCCC(=O)NC(CO)C(=O)NC` (stereo not given), the activity change, negative = inhibition is 6.3%.

Consider `CCCOc1ccc(/C(O)=C2/C(=O)C(=O)N(CCN3CCOCC3)C2c2ccccc2)cc1` (stereo not given), for which the activity change, negative = inhibition is 4.9%.

Regarding `O=C(C(c1ccccc1)N1CCOCC1)N1CCOCC1` (stereo not given), the activity change, negative = inhibition is 7.74%.

For `N#CC1=C(C=Nc2ccccc2O)CCC1`, the activity change, negative = inhibition was 8.46%.

For `COc1cccc(-c2nnc3sc(-c4ccco4)nn23)c1`, the activity change, negative = inhibition is 7.27%.

As to `COc1ccc2[nH]c(C)c(C(=O)CN3CC(C)OC(C)C3)c2c1` (stereo not given), the activity change, negative = inhibition was -1.69%.

On to `Cc1cc(OCCN2CCOCC2)nc2ccccc12`, for which the activity change, negative = inhibition was 23.5%.

For the compound `CC1(C(=O)CSc2nc3ccccc3[nH]2)CCC(=O)O1` (stereo not given), the activity change, negative = inhibition is 3.87%.

`O=C1N[C@@H](Cc2cnc[nH]2)C(=O)N2CCC[C@@H]12`: the activity change, negative = inhibition is -19.2%.

Turning to `CCCCc1nc(NCCN2CCOCC2)c(C#N)c2c1COC(C)(C)C2`, the activity change, negative = inhibition is 13.3%.

With `CCOC(=O)NC(O)C(=O)c1cccs1` (stereo not given), the activity change, negative = inhibition was -1.46%.

For `O=C(O)CC(C(=O)N(c1ccccc1)c1ccccc1)N1CCOCC1` (stereo not given), the activity change, negative = inhibition is -0.593%.

`CCOC(=O)C1CCCN(c2nc3ccccc3nc2C(C#N)C(=O)OCCOC)C1` (stereo not given): the activity change, negative = inhibition is -3.48%.

Turning to `COc1ccccc1C1/C(=C(/O)c2ccc(C)cc2)C(=O)C(=O)N1Cc1ccco1` (stereo not given), the activity change, negative = inhibition is 15.4%.

As to `COc1ccc2cnn(-c3ccccc3C)c(=O)c2c1OC`, the activity change, negative = inhibition is -6.03%.

Regarding `O=C(O)CC(NCc1ccco1)C(=O)OCCc1ccccc1` (stereo not given), the activity change, negative = inhibition is 5.37%.

As to `CC1=CC(c2ccccc2)n2nc(N3C(=O)C4CC=CCC4C3=O)nc2N1` (stereo not given), the activity change, negative = inhibition was 13.9%.

Regarding `O=C1OC(Nc2ccc(Br)cn2)c2ccccc21` (stereo not given), the activity change, negative = inhibition was 16.3%.

As for `COc1ccc(C2CC(=O)C(C=NCCN3CCOCC3)=C(O)C2)cc1` (stereo not given), the activity change, negative = inhibition is -9.07%.

With `CCC1(C)Cc2c(sc(NC(=O)CCC(=O)O)c2C#N)CO1` (stereo not given), the activity change, negative = inhibition is 0.708%.

In the case of `CCN(CC)c1nc(N2CCOCC2)c(C#N)c2c1CN(C)CC2`, the activity change, negative = inhibition was 12.3%.

In the case of `COc1ccc2nc(SCC(=O)O)nc(C)c2c1`, the activity change, negative = inhibition was 7.89%.

`CC(=O)[C@H]1CC[C@H]2[C@@H]3CCC4=CC(=O)CC[C@]4(C)[C@H]3[C@H](O)C[C@]12C`: the activity change, negative = inhibition was 2.54%.

Regarding `c1ccc2c(c1)nc(CN1CCOCC1)n1c3ccccc3nc21`, the activity change, negative = inhibition is 25.2%.

For `CCCOc1cccc(C2C(C(=O)c3ccc(C)o3)=C(O)C(=O)N2CCCN(C)C)c1` (stereo not given), the activity change, negative = inhibition is 10.1%.
